Screens (PubChem BioAssay)
Hits are enriched below; roughly 1% of the tested compounds scored in any of these assays.
V-ATPase pH – alters yeast V-ATPase proton transport | 0.37% of 350,000 active | AID 504577 | S. cerevisiae, pHLuorin cytosolic pH fluorescence | response, % at 10 µM; in the data active = response mostly above about 7.3%, no sharp cut-off; inactive = mostly below about 5.4%; also: actives read high
iPSC survival up – increases survival of single human iPS cells. hiPSC single-cell survival, ATPlite luminescence; 100% = ROCK inhibitor wells, 0% = DMSO. survival enhancement, % at 20 µM. 0.044% of 360,000 active. AID 602274; in the data active = survival enhancement above about 18%;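 also: cells exposed to compounds for 16 hours before the ATP read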
CTSL1 counter – counter-screen for PFM18AAP inhibitors: inhibitors of F. hepatica cathepsin L1 | recombinant F. hepatica cathepsin L1, Z-Leu-Arg-MCA fluorescence | inhibition, % at 5.96 µM | 0.49% of 300,000 active;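 active = inhibition above the mean of all tested compounds plus 3 SD, set per screening campaign, cut at about 17% in these data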;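 also: 0% = plate median of test compound wells and 100% = 1 µM Z-Phe-Ala-diazomethylketone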
CR mimetic SO – caloric restriction mimetics inhibiting age-related superoxide in yeast | superoxide response (% of plate mean), % at 10 µM | S. cerevisiae aged cells, superoxide DHE fluorescence; active compounds read low | 0.18% of 330,000 active;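 active = superoxide response under a set limit, about three screen SD below normal, cut at about 65% in these data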;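 also: yeast aged for seven days with compound at 30 °C before DHE staining; 100% = average MFI of all compound-treated wells on the plate with controls excluded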
Superoxide pick – confirmation of caloric restriction mimetics inhibiting yeast age-related superoxide. superoxide response (% of plate), % at 10 µM. 1% of 850 active. S. cerevisiae aging, superoxide DHE fluorescence; active compounds read low. shares compounds with CR mimetic SO. AID 434994;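 active = superoxide signal below 65% of the plate average of sample wells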;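 also: cells aged with compound for 7 days at 30 degrees C before staining; 100% equals mean DHE fluorescence of all compound wells on the plate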
DHE fluor count – DHE fluorescence interference, counter-screen artifact; shares compounds with CR mimetic SO; S. cerevisiae BY4741, flow cytometry; active compounds read low; fluorescence response, % at 10 µM; 850 tested, under 10 active;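 active = fluorescence response below 15%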;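 also: percent of the mean fluorescence averaged over all compound wells on the plate; lower means stronger quenching of DHE signal or ROS scavenging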
* marks the source's active call; other numbers are inactive results.

What do the screens show for `COc1cc(C)c(S(=O)(=O)N2CCCC2)cc1C(C)C`?
V-ATPase pH: 3; iPSC survival up: -1; CTSL1 counter: 0; CR mimetic SO: 91; Superoxide pick: 92; DHE fluor count: 90

Results for CCOC(=O)c1ccc(N(CC2CO2)S(=O)(=O)c2ccc(C)cc2)cc1 (stereo not given) ?
V-ATPase pH: 1; iPSC survival up: 0

What do the screens show for `O=C(c1ccccc1)N1CCN(c2ccc(Cl)cc2)CC1`?
V-ATPase pH: -4; iPSC survival up: 0; CTSL1 counter: 1; CR mimetic SO: 85; Superoxide pick: 90; DHE fluor count: 90

How did COc1cc(S(=O)(=O)N2CCOCC2)ccc1NC(=O)COC(=O)c1ccc(Cl)nc1 do in these assays?
V-ATPase pH: 6; iPSC survival up: 0; CR mimetic SO: 93

Results for COc1ccc(/C=N/NC(=O)c2cccnc2)cc1 ?
V-ATPase pH: 4; iPSC survival up: 0; CTSL1 counter: -8; CR mimetic SO: 54*; Superoxide pick: 95; DHE fluor count: 99

What do the screens show for `COc1cccc(NC(=O)CN2CCN(CC(=O)Nc3ccc(F)cc3)CC2)c1`?
V-ATPase pH: 6; iPSC survival up: -1; CTSL1 counter: 4; CR mimetic SO: 61*; Superoxide pick: 113; DHE fluor count: 105

Results for CC1CC(C)CN(CC(=O)NCCc2ccc(S(N)(=O)=O)cc2)C1 (stereo not given) ?
V-ATPase pH: 0; iPSC survival up: 0; CTSL1 counter: 1; CR mimetic SO: 62*; Superoxide pick: 108; DHE fluor count: 118

Results for CCOc1ccccc1NC(=O)COC(=O)CC(C)(C)CC1=NS(=O)(=O)c2ccccc2N1 ?
V-ATPase pH: 6; iPSC survival up: 0; CTSL1 counter: 3; CR mimetic SO: 58*; Superoxide pick: 106; DHE fluor count: 110

How did COc1ccccc1N1C(=NC(=O)CCc2ccccc2)SC2CS(=O)(=O)CC21 (stereo not given) do in these assays?
V-ATPase pH: 3; iPSC survival up: 0; CTSL1 counter: 2; CR mimetic SO: 84

How did CCCc1cc(NC(=O)COC(=O)c2ccc(O)cc2O)n(-c2ccccc2)n1 do in these assays?
V-ATPase pH: -4; iPSC survival up: 12; CR mimetic SO: 99

How did O=C(Nc1cc2c(cc1Br)OCCCO2)c1ccccc1 do in these assays?
V-ATPase pH: 3; iPSC survival up: -1; CTSL1 counter: -12; CR mimetic SO: 104

Results for CC(C)CNC(=S)N1CCC(NC(=O)c2ccco2)CC1 ?
V-ATPase pH: 3; iPSC survival up: -1; CTSL1 counter: -8; CR mimetic SO: 108

Results for Cc1ccnc(N/C=C(/NC(=O)c2ccccc2)C(=O)NN)n1 ?
V-ATPase pH: 0; iPSC survival up: 3; CTSL1 counter: 16; CR mimetic SO: 91

Results for C#CCSc1nnc(-c2ccc(C)cc2)o1 ?
V-ATPase pH: -4; iPSC survival up: -4; CTSL1 counter: 0; CR mimetic SO: 96; Superoxide pick: 81; DHE fluor count: 93

Results for COc1ccc(/C(C#N)=C/c2ccccn2)cc1 ?
V-ATPase pH: 2; iPSC survival up: 0; CTSL1 counter: -3; CR mimetic SO: 58*; Superoxide pick: 122; DHE fluor count: 109

What do the screens show for `CC(C)=CC(=O)OCC(=O)Nc1cc(C)cc(C)c1`?
V-ATPase pH: -1; iPSC survival up: 1; CTSL1 counter: -9; CR mimetic SO: 88

Results for O=C(Nc1cccc(Cl)c1)Nc1ccc2nccnc2c1 ?
V-ATPase pH: 0; iPSC survival up: 0; CTSL1 counter: 3; CR mimetic SO: 60*; Superoxide pick: 86; DHE fluor count: 94

What do the screens show for `CC1(C)C(=O)Nc2ccccc2N1C(=O)COC(=O)Cc1ccc(Cl)c(Cl)c1`?
V-ATPase pH: 2; iPSC survival up: 5; CR mimetic SO: 89

Results for Cc1ccc(S(=O)(=O)NCCn2nc(C)cc2C)cc1 ?
V-ATPase pH: 2; iPSC survival up: 0; CTSL1 counter: -1; CR mimetic SO: 126
